High-throughput results from PubChem BioAssay.
This is a sample that favours compounds with a hit; in the whole collection about 1.2% have one here.
KCNH2 3.1 block – blocks the human KCNH2 3.1 channel isoform; activity change, % (tested at about 1.8 µM); U2OS KCNH2 3.1, thallium flux FluxOr; hits give low values; hit rate 0.95% among 340,000;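 active means maximum activity change below -70%; inconclusive means maximum activity change from -70% to -50%; inactive means maximum activity change above -50%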;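 further: thallium influx rate constant from kinetic fluorescence after stimulation buffer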
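We transduce U2OS cells with the mutant 3.1 virus, culture them overnight, load FluxOr with Red40 quencher for 45 min, then add stimulation buffer and read kinetically for 2 min to derive a normalized rate constant.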
mIDH1 inhibitor – inhibitors of human mutant IDH1 R132H; O75874; IDH1-R132H enzyme, NADPH consumption, diaphorase/resazurin fluorescence; Potency, µM (series often up to 76.6 µM), actives largely listed as inhibitors; hit rate 0.093% among 390,000; further: nearly all actives have a fitted effect of over 65% in size
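IDH1-R132H (0.5 ug/mL dispensed) in pH 7.5 Tris buffer was preincubated 30 min with compound, then given a substrate mix of 0.016 mM NADPH and 2 mM alpha-KG for 80 min at room temperature; remaining NADPH was read by diaphorase/resazurin fluorescence.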
S-ASM inh – inhibitors of human secretory acid sphingomyelinase. Potency, µM (top dose mostly 57.5 µM), hits mostly inhibitors. placental ASM, HMU-PC fluorogenic substrate, 60 min. hit rate 0.006% among 340,000
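Fluorescence read-out (Ex 386 nm, Em 447 nm) after stopping the reaction at pH 10. Enzyme: ASM from human placenta; substrate HMU-PC0, 9 uM final; 60 min, 37 °C. Compound preincubation 10 min, ambient temperature.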
Anesthetic bind – candidate novel general anesthetic via apoferritin binding. hit rate 0.074% among 350,000. Potency, µM (series often up to 77.5 µM), actives largely listed as inhibitors. apoferritin/1-aminoanthracene competitive binding, fluorescence; further: nearly all actives have a fitted effect of over 20% in size
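Horse-spleen apoferritin (10 uM) in 50% saturated 1-aminoanthracene in PBS was incubated 10 min at room temperature with compound. Fluorescence (ex 380, em 535 nm) was normalized to free and bound 1-AMA, with concentration-response fitted by a four-parameter Hill equation.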
hERG WT inh – inhibitors of human wildtype KCNH2 potassium channel; hit rate 0.37% among 340,000; activity change, % at 1.84 µM; Q12809; U2OS, BacMam KCNH2, thallium flux FluxOr; hits give low values; AID 720551;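 active means maximum activity change below -70%; inconclusive means maximum activity change between -70% and -50%; inactive means maximum activity change above -50%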
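U2OS cells transduced with wild-type KCNH2 virus are loaded with FluxOr dye for 45 min, and thallium flux is measured in kinetic reads before and after stimulation buffer. Rate constants are normalized to DMSO controls.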
Each line names hits and unclear results; the compound was inactive in the other large screens. Unless noted, the call rests on the fitted dose curve; in most records, active means well fitted inhibition curve with a large enough effect; inconclusive means small, poorly fitted or top-dose-only effect; inactive means no such curve, though single readings can be large or run the other way.

COC(=O)Cn1c(C(=O)N2CCCC2)cc2c1C[C@H]1CN(C(=O)c3ccccc3)[C@@](Cc3ccccc3)(C(=O)OC)[C@@H]21	none (no result: KCNH2 3.1 block, mIDH1 inhibitor, S-ASM inh, hERG WT inh)
CCOC(=O)C1(CCc2ccccc2)CCN(Cc2cccc3nccnc23)CC1	KCNH2 3.1 block -99
Cc1ccncc1C(=O)O	none (no result: KCNH2 3.1 block, mIDH1 inhibitor, S-ASM inh, hERG WT inh)
O=C(Nc1c(Cl)cccc1Cl)c1cccc2c1C(=O)N(C1CCCCC1)C2	none (no result: KCNH2 3.1 block, S-ASM inh, hERG WT inh)
CC1=C(C(=O)Nc2ccccc2)C(c2ccncc2)n2nc(SCc3ccccc3F)nc2N1 (centres undefined)	none (no result: KCNH2 3.1 block, S-ASM inh, hERG WT inh)
O=C(O)c1nc(NCCc2ccccc2)ncc1Cl	KCNH2 3.1 block -180, hERG WT inh -113
N#C/C(=C\c1cn(Cc2ccc(C#N)cc2)c2ccccc12)C(=O)NCc1cccs1	KCNH2 3.1 block -86
CNC(=O)CSc1nnc(NC(=O)Nc2ccccc2)s1	none (no result: KCNH2 3.1 block, S-ASM inh, hERG WT inh)
Cc1cc(-c2ccccc2)nc2cc(C(=O)Nc3cc(C(F)(F)F)ccc3Cl)nn12	none (no result: KCNH2 3.1 block, S-ASM inh, hERG WT inh)
O=[N+]([O-])c1ccc(-c2ccc(S(=O)(=O)NCCN3CCCC3)cc2)cc1	KCNH2 3.1 block -90
C(=C\c1ccccc1)/CSc1nnc(-c2ccccc2)n1Cc1ccco1	none
CCCN(c1ccccc1CC)S(=O)(=O)c1ccc2c(c1)CC(C)N2C(=O)C1CC1 (centres undefined)	none (no result: KCNH2 3.1 block, mIDH1 inhibitor, S-ASM inh, hERG WT inh)
Cc1oc2c(C)c(O)ccc2c(=O)c1-c1ccc2ccccc2n1	none
CC1CC(C)(C)NCc2ccccc21 (centres undefined)	KCNH2 3.1 block -89
O=[N+]([O-])c1ccc(/C=N\NS(=O)(=O)c2ccc(F)cc2)o1	KCNH2 3.1 block -85
COc1ccc(N(CC(O)Cn2c(C)nc3ccccc32)S(=O)(=O)c2ccccc2)cc1 (centres undefined)	none
CCc1cccc2c(-c3ccccc3)c3c(nc12)OCC3	none (no result: KCNH2 3.1 block, mIDH1 inhibitor, S-ASM inh, hERG WT inh)
COc1ccc(C(=O)NC(=S)Nc2ccc3oc(=O)ccc3c2)cc1OC	KCNH2 3.1 block -99
Cc1ccc2nc(C)c(C(=O)N/N=C/c3cccs3)cc2c1	KCNH2 3.1 block -149
CC1(C)Cc2c(sc3nnn(Cc4ccc(Cl)cc4)c(=O)c23)CO1	none
O=[N+]([O-])c1ccc(CNc2ccc(Cl)cc2)s1	Anesthetic bind 14µM
Cc1ccccc1OCCn1cc(/C=C(\C#N)C(=O)NCc2ccco2)c2ccccc21	KCNH2 3.1 block -77
CC(C)C[C@@H](CN1CCC[C@@H]1CN1C(=O)C(=O)NC[C@@H]1Cc1ccccc1)N1C[C@H](Cc2ccc(O)cc2)N(CC2CCCCC2)C(=O)C1=O	mIDH1 inhibitor inconclusive (no result: Anesthetic bind)
CCN(CC)c1ccc(NC(=O)CSc2nnc(C)c(=O)[nH]2)cc1	none (no result: KCNH2 3.1 block, S-ASM inh, hERG WT inh)
COc1ccccc1NC(=O)C1CCN(S(=O)(=O)c2cn(C)cn2)CC1	none (no result: KCNH2 3.1 block, S-ASM inh, hERG WT inh)
CN(C)CCCn1cnc2c1c(=O)[nH]c(=O)n2Cc1ccccc1	none
COc1cccc(OC)c1C(=O)NC(=S)Nc1ccc2oc(=O)ccc2c1	none
Clc1cccc(-c2nnc(SC/C=C/c3ccccc3)n2Cc2ccco2)c1	KCNH2 3.1 block -98
COc1ccc(/C=C/C(=O)NCCc2ccc(OC)c(OC)c2)cc1	none
Cc1nn(-c2ccccn2)c2nc(-c3cccs3)cc(C(=O)NCc3ccco3)c12	hERG WT inh inconclusive
Cc1ccc(Cn2c(C)c(CNCc3ccccc3F)c(C(=O)O)c2C)cc1	none (no result: KCNH2 3.1 block, S-ASM inh, hERG WT inh)
Cc1ccc(-n2c(-c3c(-c4ccccc4)noc3C)n[nH]c2=S)cc1	KCNH2 3.1 block -188
CC(C)(C)c1ccc(C(=O)NCCN2CCOCC2)cc1	none (no result: Anesthetic bind)
C=CCNC(=O)c1ccc(CN(c2ccc(OCC)cc2)S(=O)(=O)c2ccc(C)cc2)cc1	KCNH2 3.1 block -88, hERG WT inh inconclusive
CC1CC(C)(C)NC(C)c2ccccc21 (centres undefined)	none
COC(=O)COc1ccc(S(=O)(=O)NCCC2=CCCCC2)cc1C	Anesthetic bind 5.6µM
CCCCN(C)C1=CC2=CC(=C(C#N)C#N)CCC2CC1 (centres undefined)	KCNH2 3.1 block -102, hERG WT inh -87
Nc1[nH]c(=S)[nH]c(=O)c1-c1ccccc1	hERG WT inh -183
Cc1ccc(Cc2nc3ccccc3nc2SCC(=O)Nc2ccc3c(c2)OCO3)cc1	none (no result: KCNH2 3.1 block, S-ASM inh, hERG WT inh)
